# According to PubChem BioAssay:
# Several values for one entry are separate records, joined by “and”; a condition that tells them apart may be missing. Identical values can stand only once. Results filed as inconclusive are left out. Activity calls are given as the source filed them. Unless noted, the limit is not given here; nearly all actives have AC50 up to about 26 µM.
# Assays:
# [1] = viability loss in pontine glioma line – cell-based, SU-DIPG-XVII, MIPE5.0, CellTiter-Glo, qHTS, dose response (AID 1347060); conditions: CellTiter-Glo ATP luminescence;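 as to AC50: cells exposed to compound for 48 hours before viability readout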
# [2] = viability loss in pontine glioma line – cell-based, SU-DIPG-XIII, MIPE4.0, CellTiter-Glo, qHTS, dose response (AID 1347061; cut-off not given, nearly all actives have AC50 up to about 37 µM;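 also: cells exposed to compound for 48 hours before readout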); conditions: CellTiter-Glo ATP luminescence
# [3] = viability loss in pontine glioma line – cell-based, JHH-DIPG-1, MIPE4.0, CellTiter-Glo, qHTS, dose response (AID 1347062; cut-off not given, nearly all actives have AC50 up to about 27 µM;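 as to AC50: cells exposed to compound for two days before readout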); conditions: JHH-DIPG-1 viability, CellTiter-Glo ATP luminescence
# [4] = viability loss in pontine glioma line – cell-based, SU-DIPG-IV, MIPE4.0, CellTiter-Glo, qHTS, dose response (AID 1347063; cut-off not given, nearly all actives have AC50 up to about 30 µM;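 also: compound exposure lasted 48 hours before the viability readout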); conditions: CellTiter-Glo ATP luminescence
# [5] = viability loss in pontine glioma line – cell-based, SU-DIPG-XIII, MIPE5.0, CellTiter-Glo, qHTS, dose response (AID 1347064; cut-off not given, nearly all actives have AC50 up to about 23 µM;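 as to AC50: cells exposed to compound for 48 hours before the viability read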); conditions: CellTiter-Glo ATP luminescence
# [6] = viability loss in pontine glioma line – cell-based, SU-DIPG-XXV, MIPE5.0, CellTiter-Glo, qHTS, dose response (AID 1347065); conditions: CellTiter-Glo ATP luminescence;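 also: cells exposed to compound for 48 hours before ATP readout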
# [7] = growth inhibition of DIPG cells – cell-based, MIPE4.0 library, CellTiter-Glo luminescence, qHTS (AID 1347066; cut-off not given, nearly all actives have AC50 up to about 30 µM;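 also: cells exposed to compound for 48 hours before readout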); conditions: SU-DIPG-VI viability, CellTiter-Glo ATP luminescence
# [8] = JHH-DIPG-1 glioma cell viability, MIPE5.0 library, CellTiter-Glo luminescence, qHTS (AID 1347067); conditions: JHH-DIPG-1 glioma viability, CellTiter-Glo ATP luminescence;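 also: cells exposed to compound for 48 hours before readout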
# [9] = viability loss with induced miR-34 in A549 – imaging, A549 dox-inducible miR-34, nuclei and caspase counts, primary screen (AID 1347080;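 active = compounds whose cell count with miR-34 switched on is under 0.7 times the count with it off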); conditions: A549 miR-34 inducible, Hoechst nuclei count, 48 h
# [10] = growth inhibition of DIPG cells – cell-based, MIPE5.0 library, qHTS (AID 1347068; cut-off not given, nearly all actives have IC50 up to about 30 µM;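 as to IC50: cells exposed to compound for 48 hours before viability readout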); conditions: SU-DIPG-XXV viability
# [11] = MELAS cybrid and Rieske KO viability enhancers – cell-based, MELAS cybrids, Rieske KO mouse fibroblasts, CellTiter-Glo, primary screen (AID 1508586;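 active = mean z-score across replicates of 1.96 or higher in either the MELAS or the Rieske mutant cell line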;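 also: z relative to plate mean and SD of compound and empty wells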); conditions: low glucose
# [12] = stronger effect = lower value, cell number ratio, induced over uninduced
# [13] = measured here: relative caspase fold change +Dox/-Dox
# [14] = measured here: total cells with miR-34 induction, stronger effect = lower value
# [15] = measured here: total cells without miR-34 induction
structure (smiles),measurement,setting,value
O=C(/C=C/c1ccc(/C=C/C(=O)Nc2ccc(C3=NCCN3)cc2)cc1)Nc1ccc(C2=NCCN2)cc1,AC50,[1],2350 nM (active)
same,outcome,[2],inactive
same,outcome,[3],inactive
same,outcome,[4],inactive
same,outcome,[5],inactive
same,outcome,[6],inactive
same,outcome,[7],inactive
same,outcome,[8],inactive
same,fold change,[9]; [12],1.13 (inactive)
same,fold change,[9]; [13],1.21
same,cell count,[9]; [14],6840
same,cell count,[9]; [15],6050
Cc1cc(Nc2ncc3c(n2)N(C)C(=O)N(c2cc(NC(=O)c4cccc(C(F)(F)F)c4)ccc2C)C3)n(C)n1,AC50,[1],118 nM (active)
same,AC50,[2],1480 nM (active)
same,AC50,[3],418 nM (active)
same,AC50,[4],209 nM (active)
same,AC50,[5],105 nM (active)
same,AC50,[6],59 nM (active)
same,AC50,[8],263 nM (active)
same,IC50,[10],209 nM (active)
CC(=O)O[C@H]1C[C@@H]2CC[C@@H]3[C@H](CC[C@@]4(C)[C@H]3C[C@H]([N+]3(C)CCCCC3)[C@@H]4OC(C)=O)[C@@]2(C)C[C@@H]1[N+]1(C)CCCCC1,outcome,[1],inactive
same,outcome,[2],inactive
same,outcome,[3],inactive
same,outcome,[4],inactive
same,outcome,[5],inactive
same,outcome,[6],inactive
same,outcome,[7],inactive
same,outcome,[10],inactive
same,fold change,[9]; [12],1.08 (inactive) and 0.979 (inactive) and 0.882 (inactive)
same,fold change,[9]; [13],0.886 and 0.709 and 0.967
same,cell count,[9]; [14],10300 and 9210 and 9980
same,cell count,[9]; [15],9560 and 9410 and 11300
same,z-score,"[11]; MELAS cybrid survival, CellTiter-Glo 48 h, stronger effect = higher value",-0.0905 (inactive) and -0.925 (inactive)
same,z-score,"[11]; Rieske KO mouse fibroblast survival, CellTiter-Glo 72 h",-1.19 and -0.284
